# According to PubChem BioAssay AID504452 (The Scripps Research Institute Molecular Screening Center, 2011):
# Calls of active or inactive are those of the source. Cut-off read from the data, not from the text of the source: active = activation above about 85%; inactive = the rest.
# Biological target: Peroxisome proliferator-activated receptor gamma (Homo sapiens) (UniProt P37231)
# Assay: partial agonism at human PPARgamma receptor – cell-based, luciferase reporter, luminescence, primary screen (AID 504452);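 note: Cos-1 cells carrying PPARgamma and a response element luciferase reporter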
# Conditions: cell-based PPARg luciferase reporter, at 5 µM, stronger effect = higher value; activation (% of full agonist control): measured here: relative to full agonist control
# Chain of Peroxisome proliferator-activated receptor gamma (Homo sapiens) (P37231 whole entry, looked up): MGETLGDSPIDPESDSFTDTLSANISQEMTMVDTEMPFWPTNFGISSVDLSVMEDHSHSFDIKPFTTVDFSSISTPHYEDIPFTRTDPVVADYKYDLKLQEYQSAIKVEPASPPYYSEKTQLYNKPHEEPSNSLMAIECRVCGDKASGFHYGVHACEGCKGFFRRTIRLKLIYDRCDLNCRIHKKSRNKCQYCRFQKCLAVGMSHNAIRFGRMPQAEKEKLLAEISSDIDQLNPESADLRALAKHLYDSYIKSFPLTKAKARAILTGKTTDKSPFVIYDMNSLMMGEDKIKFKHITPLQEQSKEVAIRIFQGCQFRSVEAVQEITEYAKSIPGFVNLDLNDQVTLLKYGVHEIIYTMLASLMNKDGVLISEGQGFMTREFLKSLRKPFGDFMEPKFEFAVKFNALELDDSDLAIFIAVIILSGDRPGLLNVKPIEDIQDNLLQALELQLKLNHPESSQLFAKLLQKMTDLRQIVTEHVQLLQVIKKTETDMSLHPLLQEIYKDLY
SMILES,activation (% of full agonist control),activation (% of partial agonist control)
O=C(NC(Cc1ccccc1)C(=O)O)/C(=C/c1ccc(Cl)cc1)NC(=O)c1ccco1 (configuration not stated),24.4%,54% (inactive)
COc1ccc(O)c(C(=O)c2cc(C#N)c(=O)n(CC3CCCO3)c2)c1 (configuration not stated),38.1%,84.3% (inactive)
COc1ccc(C2C(C(=O)N3CCC(C(N)=O)CC3)CC(=O)N2c2ccc(OC)cc2)cc1 (configuration not stated),25.5%,56.5% (inactive)
O=[N+]([O-])c1cc(S(=O)(=O)Nc2cccc(C(F)(F)F)c2)ccc1-n1nnc2ccccc21,34.2%,75.8% (inactive)
Cc1cccn2c(CN3CCNC(=O)CC3)c(C(=O)N(C)CCc3ccccc3)nc12,36.3%,80.3% (inactive)
O=C(O)CC1=C(Nc2ccccc2)C(=O)N(c2ccccc2)C1c1ccc(F)cc1 (configuration not stated),31%,68.7% (inactive)
Cc1ccc2nc(N3C(=O)C(O)=C(C(=O)c4ccc(C)o4)C3c3ccc(O)cc3)sc2c1 (configuration not stated),37%,81.9% (inactive)
O=C(c1cc(-c2ccco2)nc2ccccc12)N1CCCC(C(F)(F)F)C1 (configuration not stated),27.6%,61% (inactive)
CC(Oc1ccc(F)cc1)C(=O)Nc1cc(S(=O)(=O)N2CCOCC2)ccc1N1CCCCC1 (configuration not stated),33.8%,74.8% (inactive)
S=C(NCCc1ccccc1)N1CCn2cccc2C1c1ccncc1 (configuration not stated),44.2%,97.9% (active)
Cc1cc(C)c2nc(N3C(=O)C(O)=C(C(=O)c4ccco4)C3c3ccco3)sc2c1 (configuration not stated),32.9%,72.7% (inactive)
COc1ccc(CNC(=O)Cn2c(=O)n(CCC(=O)N3CCCCC3)c(=O)c3sccc32)cc1,46.4%,103% (active)
O=c1c([N+](=O)[O-])c(NCCN2CCCCCC2)c2ccccc2n1-c1ccccc1,15.8%,34.9% (inactive)
c1ccc(CCN2CN(CCCN3CCOCC3)c3nc4ccccc4n3C2)cc1,24.6%,54.4% (inactive)
CCOC(=O)c1c(C)[nH]c(C(=O)Cn2c(=O)c3c(ncn3CC)n(Cc3ccccc3)c2=O)c1C,29.8%,66% (inactive)
CC(C(=O)N1CCN(c2ccccc2)CC1)N1C(=O)C2CC=CCC2C1=O (configuration not stated),32.1%,71.1% (inactive)
Cc1cc(N2C(=O)C(O)=C(C(=O)c3ccco3)C2c2cccc(Oc3ccccc3)c2)no1 (configuration not stated),32.2%,71.3% (inactive)
CCC(=O)Nc1nonc1-c1nc2ccccc2n1Cc1cccc2ccccc12,25.1%,55.5% (inactive)
Cc1cc(C(=O)CN2C(=O)C(=O)N(Cc3ccccc3)C2=O)c(C)n1Cc1ccc(F)cc1,38%,84.1% (inactive)
O=C(C1CC(=O)N(c2ccc3c(c2)OCCO3)C1)N1CCN(c2ccccc2O)CC1 (configuration not stated),31.6%,69.9% (inactive)
COc1ccccc1-n1cc(C(=O)c2cc(Cl)ccc2O)cc(C#N)c1=O,44.9%,99.4% (active)

SMILES,activation (% of full agonist control),activation (% of partial agonist control)
O=C(NC(Cc1ccccc1)C(=O)O)/C(=C/c1ccc([N+](=O)[O-])cc1)NC(=O)c1ccco1 (configuration not stated),35.3%,78.1% (inactive)
CC1Cc2cc(/C(O)=C3/C(=O)C(=O)N(CCN4CCOCC4)C3c3ccc(N(C)C)cc3)ccc2O1 (configuration not stated),29.1%,64.3% (inactive)
COc1ccccc1N1C(=O)C2C(c3ccc(F)cc3)NN(C(=O)c3ccc(C)cc3)C2C1=O (configuration not stated),30.1%,66.5% (inactive)
Cc1ccc(CN2C(=O)N/C(=C\c3cccn3-c3cccc(C(=O)O)c3)C2=O)cc1,36.9%,81.8% (inactive)
COc1cc(C2/C(=C(/O)c3ccccc3)C(=O)C(=O)N2c2ccccn2)ccc1O (configuration not stated),26%,57.6% (inactive)
CC(Oc1cccc(Cl)c1)C(=O)Nc1cc(S(=O)(=O)N2CCOCC2)ccc1N1CCCC1 (configuration not stated),35.3%,78.1% (inactive)
CCOc1ccc(CN2CCN(Cc3cccc4nonc34)CC2CCO)cc1 (configuration not stated),44.9%,99.4% (active)
Cc1cccn2c(=O)c(/C=C(\C#N)C(=O)NC3CCS(=O)(=O)C3)c(Oc3ccc(F)cc3)nc12 (configuration not stated),34.6%,76.7% (inactive)
CC(Oc1ccc2c(c1)oc(=O)c1ccccc12)C(=O)NC(Cc1c[nH]c2ccc(O)cc12)C(=O)O (configuration not stated),49.2%,109% (active)
COc1cc(C2/C(=C(/O)c3ccc(F)cc3)C(=O)C(=O)N2CCCC(=O)O)ccc1O (configuration not stated),37%,82% (inactive)
COc1ccc(-c2nn(-c3ccccc3)cc2/C=C2/SC(=S)N(CCC(=O)O)C2=O)c(C)c1,44.4%,98.3% (active)
O=C(Nc1cc(Cl)ccc1O)c1cc2n(n1)C(C(F)(F)F)CC(c1ccc3c(c1)OCO3)N2 (configuration not stated),35%,77.5% (inactive)
COc1cc2c(C(=O)N3CCN(c4ccccc4F)CC3)cn(C)c(=O)c2cc1OC,24.1%,53.4% (inactive)
COc1ccc(N2C(=O)C(=O)/C(=C(/O)c3ccc(C)cc3)C2c2cccnc2)cc1 (configuration not stated),28.8%,63.8% (inactive)
O=C(CN1CCOC1=O)N1CCCC(N2CCN(c3cccc(C(F)(F)F)c3)CC2)C1 (configuration not stated),26.5%,58.8% (inactive)
COC(=O)C1=CN(Cc2ccc(F)cc2)C=C(C(=O)OC)C1c1ccc(O)c(OC)c1,26.8%,59.4% (inactive)
CC(=O)c1ccc(N2CCN(C(=O)C3CCCN(S(=O)(=O)c4cnc[nH]4)C3)CC2)cc1 (configuration not stated),25.1%,55.5% (inactive)
O=C(Cn1c(=O)c(=O)n(Cc2ccccc2)c2ccc(Cl)cc21)NCC1CCCO1 (configuration not stated),31.1%,68.9% (inactive)
Cc1ccc2cc(CN(Cc3ccccc3)Cc3nnnn3C3CCCC3)c(=O)[nH]c2c1,39.2%,86.8% (active)
Cc1ccc(C(=O)NCc2cccc(C(F)(F)F)c2)cc1S(=O)(=O)N1CCCCC1,25.6%,56.7% (inactive)
